# Experimental data: PubChem BioAssay (NCATS)
# Records with an inconclusive call do not appear. The source made the active and inactive calls. Unless noted, calls come from the whole dose curve; as a rule, active = well fitted curve in the direction sought with a large enough effect; inconclusive = small, poorly fitted or top-dose-only effect, or another doubt; inactive = no such curve, though single readings can be large; an effect the other way counts as inactive or inconclusive.
# How the values were obtained:
# [1] = Primary qHTS for inhibitors of nuclear receptor binding SET domain protein 2 (NSD2) in an isogenic RCH-ACV NSD2 p.E1099K mutant (9B) (AID 1645876); note: potency is the fitted concentration of half-maximal effect; nearly all actives have a fitted effect of over 70% in size
# [2] = Primary qHTS for inhibitors of nuclear receptor binding SET domain protein 2 (NSD2) in an RCH-ACV wild type WT cells (2C) (AID 1645877); note: potency is the fitted concentration of half-maximal effect; nearly all actives have a fitted effect of over 70% in size
# [3] = target: Phospholipid hydroperoxide glutathione peroxidase GPX4 (Homo sapiens) (UniProt P36969); test: Primary qHTS Assay for Inhibitors of Recombinant Selenoprotein Glutathione Peroxidase 4 (GPX4) (AID 1845192); settings: outcome: dose series up to 50 µM unless noted; note: nearly all actives have a fitted effect of over 65% in size
# Summary of the method: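 NADPH consumption followed by fluorescence at 340/450 nm, t=0 and after 15 min at room temperature. Reaction started with cumene hydroperoxide (0.5 mM final) after 30 min compound–GPX4 preincubation; final 200 nM GPX4, 100 nM GR, 1 mM GSH, 0.5 mM NADPH.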
# [4] = qHTS drug screen for cell cycle checkpoint inhibitors in PARPi-resistant BRCA-mutant ovarian cancer cell lines. (AID 1963452; calls by dose curve); settings: PEO1/OlaR viability, CellTiter-Glo luminescence, 96 h, stronger effect = lower value
# Summary of the method: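 PEO1, PEO4 and PEO1/OlaR ovarian cancer cells, 600 per well, exposed 96 h at 37C to a dilution series. Viability read by CellTiter-Glo luminescence, normalized to DMSO and empty wells; activity summarized as Z-AUC.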
# [5] = target: Glutathione peroxidase 1 (Homo sapiens) (UniProt P07203); test: Primary qHTS Assay for Inhibitors of Recombinant Selenoprotein Glutathione Peroxidase 1 (GPX1) (AID 1845191); note: nearly all actives have a fitted effect of over 65% in size
# Summary of the method: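 NADPH consumption tracked by fluorescence at 340/450 nm between t=0 and t=15 min, room temperature. Final mix: 10 nM GPX1, 100 nM glutathione reductase, 1 mM GSH, 0.5 mM NADPH, 0.5 mM cumene hydroperoxide, 0.01% BSA; 30 min compound–enzyme preincubation.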
# [6] = target: Lysosomal acid glucosylceramidase (Homo sapiens) (UniProt P04062); test: Glucocerebrosidase-p2 (AID 348; in the data active = potency below about 10 µM; note: potency is the fitted concentration of half-maximal effect); settings: purified GBA, blue fluorogenic substrate, 40 min
# Summary of the method: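 Normal human glucocerebrosidase (0.2 nM) with blue fluorogenic substrate (80 uM final) in citrate/phosphate pH 5.9 with 10mM sodium taurocholate, 0.01% tween-20; 40 min RT, NaOH/glycine stop; fluorescence Ex 365/Em 440; AC50 from a titration from 0.6 nM upwards.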
# [7] = target: Glucocorticoid receptor (Homo sapiens) (UniProt P04150); test: GR-EFC Redistribution (AID 451; calls by dose curve; note: potency is the fitted concentration of half-maximal effect); settings: CHO-K1 GR-EFC translocation, beta-gal luminescence, 2 h
# Summary of the method: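 Translocation of GR-ED fusion to nuclear EA restores b-gal, read by luminescence after 1 h room-temperature detection. Engineered CHO-K1 biosensor cells, 1,000/well, exposed 2 h at 37 C to titrations up to 46 uM final.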
# [8] = target: Mitogen-activated protein kinase 10 (Mus musculus) (UniProt Q61831); test: JNK3 AlphaScreen Assay (AID 530; active = well fitted curve in either direction with a large enough effect, not every such curve was filed as active;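 note: kinase came from lysate of stimulated human HepG2 cells; signal reports phosphorylation of biotinylated GST-cJun 1-79 at Ser73 with 10 µM ATP; % is set by controls: 0 for no effect and ±100 for the full control effect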)
# Summary of the method: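 Kinase buffer: 20 mM Tris-HCl pH 7.6, 10 mM MgCl2, 1 mM DTT, 0.1 mM Na3VO4, 0.01% Tween-20; ATP 10 uM. Substrate biotin-GST-cJun(1-79), enzyme from activated HepG2 lysates. Detection by Ser73 phospho-antibody AlphaScreen.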
# [9] = target: 3',5'-cyclic-AMP phosphodiesterase 4B (Homo sapiens) (UniProt Q07343); test: qHTS Assay for Inhibitors of PDE-IV (AID 607; active = well fitted activation curve with a large enough effect in the main read-out, with a control signal flat, not every such curve was filed as active; note: % of control where 0% means no effect)
# Summary of the method: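 The readout is membrane depolarisation from a cAMP-sensing CNG channel, detected with a potential dye at ex 535/em 590. Cells were HEK293-derived (endogenous PDE-IV) at 1000 cells/well, titrated up to 22.9 uM final.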
# [10] = target: Glucocorticoid receptor (Homo sapiens) (UniProt P04150); test: GR-GFP Redistribution (AID 450;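 active = compounds whose dose series gives a full or clear partial fitted curve of increased nuclear translocation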; note: potency is the fitted concentration of half-maximal effect); settings: U2OS GR-GFP nuclear translocation, laser cytometry, 2 h
# [11] = qHTS Assay for Lipid Storage Modulators (AID 1519; calls by dose curve); settings: Drosophila S3 cells, BODIPY lipid droplet/cell ratio, laser cytometry, cells loaded with oleic acid; for activity change, negative = inhibition: at 57.5 µM (top of the series)
# Summary of the method: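 Cells seeded at 5,000 per well were treated with compounds over a concentration series and loaded with oleic acid (400 uM, as added). Lipid droplet fluorescence (488 nm excitation, 500-530 nm channel) was read by laser-scanning cytometry and normalized to 20 uM Triacsin C.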
# [12] = target: Ubiquitin carboxyl-terminal hydrolase 1 (Homo sapiens) (UniProt O94782); test: Inhibitors of USP1/UAF1: Pilot qHTS (AID 504865);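 note: rhodamine fluorescence freed from ubiquitin-rhodamine substrate followed over time; top concentration of the series differs between compounds; % is set by controls: 0 for no effect and ±100 for the full control effect; nearly all actives have a fitted effect of over 35% in size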
# Summary of the method: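 Kinetic fluorescence assay: 1nM USP1/UAF1, 15 min compound preincubation, then 150nM Ub-Rho; 480/540 nm.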
# [13] = AP1 Signaling Pathway (AID 357; active = well fitted curve in either direction with a large enough effect, not every such curve was filed as active;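 note: ME-180 reporter cells stimulated with EGF at its EC50 level; % is set by controls: 0 for no effect and ±100 for the full control effect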); settings: ME-180 AP-1-bla reporter, EGF-induced, beta-lactamase ratio, 5 h; at 7.69 µM (top of the series) unless noted
# Summary of the method: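 Read-out was the 460nm/530nm emission ratio (excitation 405nm) after CCF4 loading for 2.5 hours at room temperature. Cells carried an AP-1-driven beta-lactamase reporter, were stimulated with EC50 EGF plus compound for 5 hours, and AC50 values came from titrations.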
# [14] = NFAT Signaling Pathway (AID 444; active = well fitted curve in either direction with a large enough effect, not every such curve was filed as active;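 note: carbachol stimulus at about its EC50 of 1 µM final; % is set by controls: 0 for no effect and ±100 for the full control effect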); settings: Jurkat NFAT-bla M1, carbachol, beta-lactamase ratio, 5 h; at 7.69 µM (top of the series) unless noted
# Summary of the method: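 Read-out: CCF4 FRET ratio (460 nm/530 nm) after 1 h RT dye loading, used for %activity and AC50 from titration series. Cells: Jurkat NFAT-β-lactamase/M1 line, treated with compound plus 1 uM carbachol for 5 h, 37 °C.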
# [15] = Stat Signaling Pathway (AID 446; active = well fitted curve in either direction with a large enough effect, not every such curve was filed as active;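 note: ME-180 cervical cancer cells given 40 pM IL-6 alongside compound; SIE-controlled beta-lactamase reporter measured as 460/530 nm FRET emission ratio; % is set by controls: 0 for no effect and ±100 for the full control effect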); settings: ME-180 (cervical carcinoma) SIE beta-lactamase reporter, IL-6 stimulated, 5 h; at 7.69 µM (top of the series) unless noted
# Summary of the method: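 Emission at 460 and 530 nm (excitation 405 nm) reports SIE-controlled beta-lactamase in ME-180 cells. Cells received compound with 40 pM IL-6 for 5 hrs at 37 C; data scaled between 300 pM IL-6 and 125 nM JAK-inhibitor controls.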
# [16] = target: Cytochrome P450 1A2 (Homo sapiens) (UniProt P05177); test: p450-cyp1a2 (AID 410; calls by dose curve; note: potency is the fitted concentration of half-maximal effect)
# Summary of the method: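 Read-out is luminescence from luciferin produced by CYP1A2 demethylation of Luciferin-ME (100uM, at Km). Detection reagent stopped the 60 min NADPH-dependent reaction; signals were normalized to 57 uM furafylline.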
# [17] = target: Cytochrome P450 3A4 (Homo sapiens) (UniProt P08684); test: qHTS Assay for Activators of Cytochrome P450 3A4 (AID 885); note: nearly all actives have a fitted effect of over 65% in size
# Summary of the method: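 Activators are scored by enhanced luminescence from CYP3A4 conversion of luciferin-PPXE (25uM, equal to KM) to luciferin, after 60 min at RT with an NADPH-regenerating system.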
# [18] = measured here: PEO1 parental Z-AUC
# [19] = measured here: cell count channel max response
# [20] = measured here: lipid channel max response
# Sequence of Phospholipid hydroperoxide glutathione peroxidase GPX4 (Homo sapiens) (P36969 whole entry, looked up): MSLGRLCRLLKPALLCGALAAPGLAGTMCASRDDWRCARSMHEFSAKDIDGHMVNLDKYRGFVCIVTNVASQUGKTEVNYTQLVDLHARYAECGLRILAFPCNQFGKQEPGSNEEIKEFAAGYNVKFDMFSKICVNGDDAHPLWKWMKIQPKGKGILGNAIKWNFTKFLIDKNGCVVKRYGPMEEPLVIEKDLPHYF
# Sequence of Ubiquitin carboxyl-terminal hydrolase 1 (Homo sapiens) (O94782 whole entry, looked up): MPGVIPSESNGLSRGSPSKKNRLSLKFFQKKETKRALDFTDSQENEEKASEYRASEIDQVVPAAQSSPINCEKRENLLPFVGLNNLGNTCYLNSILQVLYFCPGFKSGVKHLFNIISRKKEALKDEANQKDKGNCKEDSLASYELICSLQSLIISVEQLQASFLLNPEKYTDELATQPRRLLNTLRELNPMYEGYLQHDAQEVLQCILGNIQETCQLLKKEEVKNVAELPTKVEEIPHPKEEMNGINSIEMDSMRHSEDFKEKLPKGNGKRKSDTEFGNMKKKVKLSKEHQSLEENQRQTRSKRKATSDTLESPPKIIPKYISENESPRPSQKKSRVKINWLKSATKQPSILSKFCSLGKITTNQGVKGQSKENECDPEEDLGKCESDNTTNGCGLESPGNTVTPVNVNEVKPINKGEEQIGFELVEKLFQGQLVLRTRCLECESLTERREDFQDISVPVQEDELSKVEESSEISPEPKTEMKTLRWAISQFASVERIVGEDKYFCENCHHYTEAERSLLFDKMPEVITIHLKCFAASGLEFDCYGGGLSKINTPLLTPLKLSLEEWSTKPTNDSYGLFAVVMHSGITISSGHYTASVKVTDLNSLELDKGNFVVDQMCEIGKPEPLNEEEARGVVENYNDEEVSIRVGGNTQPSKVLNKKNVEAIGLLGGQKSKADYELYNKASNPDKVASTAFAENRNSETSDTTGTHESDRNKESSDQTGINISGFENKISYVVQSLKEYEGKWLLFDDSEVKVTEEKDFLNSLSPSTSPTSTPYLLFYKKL
# Sequence of Lysosomal acid glucosylceramidase (Homo sapiens) (P04062 whole entry, looked up): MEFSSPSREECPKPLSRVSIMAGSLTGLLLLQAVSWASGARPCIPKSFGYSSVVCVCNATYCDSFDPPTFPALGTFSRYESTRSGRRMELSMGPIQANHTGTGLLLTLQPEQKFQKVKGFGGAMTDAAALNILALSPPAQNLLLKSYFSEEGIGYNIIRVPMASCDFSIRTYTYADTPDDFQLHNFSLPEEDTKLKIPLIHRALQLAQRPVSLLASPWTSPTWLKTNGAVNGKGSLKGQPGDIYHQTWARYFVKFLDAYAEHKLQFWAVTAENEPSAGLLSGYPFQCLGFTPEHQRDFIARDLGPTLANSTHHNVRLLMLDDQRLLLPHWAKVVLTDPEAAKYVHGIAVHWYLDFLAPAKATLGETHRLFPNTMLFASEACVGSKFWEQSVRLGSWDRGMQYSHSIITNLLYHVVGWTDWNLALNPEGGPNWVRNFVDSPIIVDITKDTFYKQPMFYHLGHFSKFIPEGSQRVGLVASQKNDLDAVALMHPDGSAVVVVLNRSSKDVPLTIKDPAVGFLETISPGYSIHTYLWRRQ
# Sequence of Glucocorticoid receptor (Homo sapiens) (P04150 whole entry, looked up, the tested form may be a part): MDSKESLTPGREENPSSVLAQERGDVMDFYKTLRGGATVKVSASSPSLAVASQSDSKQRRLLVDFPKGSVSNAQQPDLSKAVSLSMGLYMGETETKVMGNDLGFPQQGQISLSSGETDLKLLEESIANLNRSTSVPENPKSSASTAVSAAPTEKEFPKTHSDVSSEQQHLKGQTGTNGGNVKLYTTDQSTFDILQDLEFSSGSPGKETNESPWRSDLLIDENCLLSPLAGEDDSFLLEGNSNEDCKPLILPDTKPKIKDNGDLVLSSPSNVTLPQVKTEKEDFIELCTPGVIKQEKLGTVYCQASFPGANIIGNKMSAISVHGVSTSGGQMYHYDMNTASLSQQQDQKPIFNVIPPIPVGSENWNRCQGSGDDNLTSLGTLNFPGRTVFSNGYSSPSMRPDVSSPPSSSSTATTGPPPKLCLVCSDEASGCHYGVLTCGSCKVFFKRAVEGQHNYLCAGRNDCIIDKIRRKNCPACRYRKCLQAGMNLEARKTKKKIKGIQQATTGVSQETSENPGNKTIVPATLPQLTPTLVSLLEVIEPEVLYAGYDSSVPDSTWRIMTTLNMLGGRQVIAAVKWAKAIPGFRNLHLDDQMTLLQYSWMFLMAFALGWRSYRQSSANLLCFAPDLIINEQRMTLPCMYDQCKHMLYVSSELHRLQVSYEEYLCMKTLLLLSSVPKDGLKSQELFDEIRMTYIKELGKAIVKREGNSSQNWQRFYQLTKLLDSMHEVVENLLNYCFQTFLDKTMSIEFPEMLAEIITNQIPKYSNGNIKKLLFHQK
# Sequence of Glutathione peroxidase 1 (Homo sapiens) (P07203 whole entry, looked up): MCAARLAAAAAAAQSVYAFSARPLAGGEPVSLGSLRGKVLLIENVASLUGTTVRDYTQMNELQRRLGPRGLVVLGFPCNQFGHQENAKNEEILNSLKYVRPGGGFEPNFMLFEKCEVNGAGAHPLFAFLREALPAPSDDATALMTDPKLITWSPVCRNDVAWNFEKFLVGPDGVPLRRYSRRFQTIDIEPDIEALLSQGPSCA
# Sequence of 3',5'-cyclic-AMP phosphodiesterase 4B (Homo sapiens) (Q07343 whole entry, looked up): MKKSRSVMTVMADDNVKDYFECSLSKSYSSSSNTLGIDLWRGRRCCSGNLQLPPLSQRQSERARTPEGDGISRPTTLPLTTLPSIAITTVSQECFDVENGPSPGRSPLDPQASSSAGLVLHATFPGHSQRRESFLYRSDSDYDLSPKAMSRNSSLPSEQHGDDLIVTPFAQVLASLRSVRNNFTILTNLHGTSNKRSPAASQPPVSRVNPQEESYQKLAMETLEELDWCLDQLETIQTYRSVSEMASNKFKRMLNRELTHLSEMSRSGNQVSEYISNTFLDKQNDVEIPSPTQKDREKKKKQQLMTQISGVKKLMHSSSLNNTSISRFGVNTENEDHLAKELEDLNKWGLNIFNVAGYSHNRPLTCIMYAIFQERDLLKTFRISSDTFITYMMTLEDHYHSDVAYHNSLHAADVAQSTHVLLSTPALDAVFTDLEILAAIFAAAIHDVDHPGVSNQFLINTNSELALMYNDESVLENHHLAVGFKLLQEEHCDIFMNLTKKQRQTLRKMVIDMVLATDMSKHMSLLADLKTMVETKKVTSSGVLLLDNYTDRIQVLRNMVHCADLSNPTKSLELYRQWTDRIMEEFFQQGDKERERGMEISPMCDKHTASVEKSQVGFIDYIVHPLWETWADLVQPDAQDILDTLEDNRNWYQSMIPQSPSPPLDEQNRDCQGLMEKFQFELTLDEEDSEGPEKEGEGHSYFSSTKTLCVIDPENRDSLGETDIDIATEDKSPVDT
# Sequence of Cytochrome P450 1A2 (Homo sapiens) (P05177 whole entry, looked up): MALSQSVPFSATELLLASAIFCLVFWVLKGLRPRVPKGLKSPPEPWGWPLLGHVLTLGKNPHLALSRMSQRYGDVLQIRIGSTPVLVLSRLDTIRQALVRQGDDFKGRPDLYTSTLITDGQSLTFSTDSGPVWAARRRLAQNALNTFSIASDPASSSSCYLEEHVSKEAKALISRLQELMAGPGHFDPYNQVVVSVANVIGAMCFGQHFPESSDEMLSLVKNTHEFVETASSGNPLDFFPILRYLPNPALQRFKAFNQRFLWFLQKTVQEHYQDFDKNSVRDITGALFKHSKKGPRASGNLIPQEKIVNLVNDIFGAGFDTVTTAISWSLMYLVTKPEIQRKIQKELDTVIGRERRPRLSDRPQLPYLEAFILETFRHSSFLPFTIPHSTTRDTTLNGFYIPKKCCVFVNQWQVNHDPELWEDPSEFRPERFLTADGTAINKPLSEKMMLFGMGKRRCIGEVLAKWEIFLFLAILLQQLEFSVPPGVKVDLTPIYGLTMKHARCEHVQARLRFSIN
# Sequence of Cytochrome P450 3A4 (Homo sapiens) (P08684 whole entry, looked up): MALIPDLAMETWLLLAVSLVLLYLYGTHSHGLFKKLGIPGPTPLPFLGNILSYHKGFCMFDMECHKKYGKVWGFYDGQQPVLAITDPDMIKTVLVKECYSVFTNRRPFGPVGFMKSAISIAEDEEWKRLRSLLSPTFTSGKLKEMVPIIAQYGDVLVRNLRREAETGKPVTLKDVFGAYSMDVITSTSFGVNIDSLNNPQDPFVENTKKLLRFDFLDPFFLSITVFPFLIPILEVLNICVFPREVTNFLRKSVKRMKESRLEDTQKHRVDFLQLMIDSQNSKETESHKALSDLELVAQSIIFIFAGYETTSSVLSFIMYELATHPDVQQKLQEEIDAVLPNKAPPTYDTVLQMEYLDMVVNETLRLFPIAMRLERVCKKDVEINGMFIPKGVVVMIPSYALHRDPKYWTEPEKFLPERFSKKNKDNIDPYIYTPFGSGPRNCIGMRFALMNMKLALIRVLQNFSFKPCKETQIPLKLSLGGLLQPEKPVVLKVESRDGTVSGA
structure (smiles),measurement,setting,value
COc1cc2c3c(n(CCCN4CCOCC4)c(=O)c2cc1OC)-c1cc2c(cc1C3=O)OCO2,Potency,[1],0.372 µM (active)
same,Potency,[2],0.209 µM (active)
same,Potency,[3],inactive
same,Z-AUC,[4],-2.49 (inactive)
same,Z-AUC,[4]; [18],-2.16
same,Z-AUC,[4]; measured here: PEO4 Z-AUC,-0.656
CCOCOC[C@H](C[C@H](C)C(=O)NO)NC(=O)c1ccc(Oc2ccccc2)cc1,Potency,[5],inactive
same,Potency,[3],inactive
same,Z-AUC,[4],0.6 (inactive)
same,Z-AUC,[4]; [18],0.894
same,Z-AUC,[4]; measured here: PEO4 Z-AUC,1.19
COCCn1c(=O)c(-c2ccccc2)nc2cnc(N3CCNCC3)nc21,Potency,[6],> 11.4 µM (inactive)
same,Potency,[7],> 46 µM (inactive)
same,outcome,[8],inactive
same,Potency,[9],inactive
O=c1c(-c2cc(F)cc(F)c2)nc2cnc(N3CCNCC3)nc2n1-c1ccccc1,Potency,[6],> 11.4 µM (inactive)
same,Potency,[10],> 9.22 µM (inactive)
same,Potency,[7],> 46 µM (inactive)
same,outcome,[8],inactive
same,Potency,[9],inactive
same,"activity change, negative = inhibition",[11],4.01% (inactive)
same,max response,[11]; [19],3.1%
same,max response,[11]; [20],4.03%
same,Potency,[12],inactive
COCCn1c(=O)c(-c2ccc(Cl)cc2)nc2cnc(OCc3ccccc3)nc21,Potency,[6],> 11.4 µM (inactive)
same,"activity change, negative = inhibition",[13],-14.1% (inactive)
same,"activity change, negative = inhibition",[14],1.06% (inactive)
same,"activity, negative = inhibition",[15],-2.08% (inactive)
same,Potency,[10],> 9.22 µM (inactive)
same,Potency,[7],> 46 µM (inactive)
same,outcome,[8],inactive
same,"activity change, negative = inhibition",[11],-8.74% (inactive)
same,max response,[11]; [19],-2.09%
same,max response,[11]; [20],-15.5%
same,Potency,[12],inactive
Cc1cc(Nc2cc(N)ncn2)c(=O)n2c1C(=O)NC21CCCCC1,Potency,[1],2.57 µM (active)
same,Potency,[5],inactive
same,Potency,[3],inactive
same,Z-AUC,[4],-0.649 (inactive)
same,Z-AUC,[4]; [18],0.752
same,Z-AUC,[4]; measured here: PEO4 Z-AUC,0.801
COc1cc2c(Oc3ccc4[nH]c(C)cc4c3F)ccnc2cc1OCC1(N)CC1,Potency,[1],5.9 µM (active)
same,Potency,[2],3.72 µM (active)
same,Potency,[3],inactive
same,Z-AUC,[4],0.184 (inactive)
same,Z-AUC,[4]; [18],0.236
same,Z-AUC,[4]; measured here: PEO4 Z-AUC,0.196
O=C(NO)c1cnc(NC2(c3cccc(F)c3)CCCCC2)nc1,Potency,[1],14.8 µM (active)
same,Potency,[2],14.8 µM (active)
same,Potency,[5],inactive
same,Potency,[3],inactive
same,Z-AUC,[4],-1.41 (inactive)
same,Z-AUC,[4]; [18],-0.775
same,Z-AUC,[4]; measured here: PEO4 Z-AUC,-0.635
COc1cccc(Cn2c(=O)c(-c3ccccc3)nc3cnc(N4CCNCC4)nc32)c1,Potency,[6],> 11.4 µM (inactive)
same,Potency,[16],3.16 µM (active)
same,Potency,[10],> 9.22 µM (inactive)
same,Potency,[7],> 46 µM (inactive)
same,Potency,[9],inactive
same,Potency,[17],inactive
same,"activity change, negative = inhibition",[11],4.45% (inactive)
same,max response,[11]; [19],8.56%
same,max response,[11]; [20],11.2%
same,Potency,[12],inactive
